Source: PubChem
RE007 growth inh = qHTS Assay for Inhibitors of the HIV-1 protein Vpr; Potency, µM (series often up to 92.2 µM), hits mostly inhibitors; 0.21% of 360,000 active; S. pombe RE007 Vpr strain, BacTiter-Glo ATP luminescence, 24 h; active means well fitted falling curve with a large enough effect; inconclusive means small, poorly fitted or top-dose-only effect; inactive means no such curve, though single readings can be large or run the other way; further: nearly all actives have a fitted effect of over 50% in size
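Fission yeast strain RE007, carrying one chromosomally integrated HIV-1 vpr copy, was seeded at OD 0.01 in PMG+AL medium with 23 nL pinned compound. After 24 h at 30 °C and 99% humidity, viability was read by BacTiter-Glo luminescence.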
Sm TGR inh = qHTS Assay for the Inhibitors of Schistosoma Mansoni Peroxiredoxins | 3% of 360,000 active | AID 485364, 2010 | purified TGR, DTNB reduction, TNB absorbance 405 nm | Schistosoma mansoni thioredoxin glutathione reductase (TGR), Q962Y6 | Potency, µM (highest dose often 114 µM), actives largely listed as inhibitors; further: nearly all actives have a fitted effect of over 60% in size
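Kinetic colorimetric format: TGR-catalysed, NADPH-driven DTNB reduction monitored via TNB absorbance. Enzyme dispensed at 20 nM; compound exposure 15 min at room temperature before reaction start.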
Marburg entry inh = qHTS for inhibitors of binding or entry into cells for Marburg Virus. Marburg virus pseudotyped entry inhibition, cell reporter. Potency, µM (highest dose often 37.8 µM), hits mostly inhibitors. 1.8% of 300,000 active. AID 540276, 2011; calls by dose curve; tested in HEK293 cells
FMDV antiviral = High Throughput Screening for Foot and Mouth Disease Virus Antivirals. FMDV antiviral cell-based qHTS. Potency, µM (top dose mostly 57.9 µM), usual class: inhibitors. 1.2% of 410,000 active. AID 1159524, 2015; calls by dose curve; tested in HEK293T cells; further: read-out not given here; nearly all actives have a fitted effect of over 45% in size
HCV inh = qHTS Assay for Inhibitors of Hepatitis C Virus (HCV); Huh7.5.1 HCVcc-Cre infection, luciferase reporter, 44 h; Potency, µM (top dose mostly 41.8 µM), usual class: inhibitors; 3.4% of 340,000 active; AID 651820, 2012
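Infectious HCV cell culture screen: compound-treated cells (1,000/well, pre-plated 4 h) are infected with HCVcc-Cre at roughly 0.5 moi and grown 44 h. Infection is quantified by luciferase signal after 15 min substrate incubation at room temperature.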
Lassa entry inh = qHTS for Inhibitors of binding or entry into cells for Lassa Virus; Lassa virus pseudotype entry inhibition, cell reporter; Potency, µM (titrated, usually from 37.9 µM), usual class: inhibitors; 1.2% of 300,000 active; AID 540256, 2011; calls by dose curve; tested in HEK293 cells; further: nearly all actives have a fitted effect of over 50% in size
Numbers stand for hits; n = inactive; u = inconclusive; x = no result given; ! = not active in a repeat; [ ] = dose if it differs, or a comment. Most compounds without a hit are left out; they make up all but 7.2% or so of the library. Unless noted, the call rests on the fitted dose curve; in most records, active means well fitted curve in the direction sought with a large enough effect; inconclusive means small, poorly fitted or top-dose-only effect, or another doubt; inactive means no such curve, though single readings can be large; an effect the other way counts as inactive or inconclusive.

SMILES | RE007 growth inh | Sm TGR inh | Marburg entry inh | FMDV antiviral | HCV inh | Lassa entry inh
CCOCC(O)CNc1ccccc1 (stereo unspecified) | x | n | u | n | n | n
CCOC(=O)c1c(S(=O)(=O)N2CCCC(C(=O)NCc3cccc(OC)c3)C2)c(C)n(C)c1C (stereo unspecified) | x | n | x | n | x | u
COc1ccc(OC)c(NC(=O)Cn2cnc3onc(-c4ccc(Cl)cc4)c3c2=O)c1 | x | n | u | u | x | n
Cc1ccc(NC(=S)Nc2ccc3cn[nH]c3c2)cc1C | n | n | x | n | n | x
COc1cccc(CNCC(O)(c2ccc(Cl)cc2)c2ccc(Cl)cc2)c1 | n | n | 18.3µM | u | n | n
CC#C[C@]1(O)CC[C@H]2[C@@H]3CCC4=CC(=O)CCC4=C3[C@H](c3ccc(N(C)C)cc3)C[C@@]21C | x | x | u | n | x | x
Cc1ccc(Cl)cc1NC(=O)C1COc2ccccc2O1 (stereo unspecified) | n | n | n | n | n | u
CCCN1CCOC(CC(=O)Nc2ccc([N+](=O)[O-])cc2)C1=O (stereo unspecified) | u | 28µM | n | n | n | n
COC(=O)c1c(C(=O)OC)n(CCCN)c2ccc(C)cc12 | n | n | 8.2µM | n | u | u
Cc1cc(OCC(=O)NCC2CCC(C(=O)O)CC2)c2c(C)c(Cc3ccccc3)c(=O)oc2c1 (stereo unspecified) | n | 32µM | x | n | n | x
CCN1C(=O)c2ccccc2S(=O)c2ccc(C(=O)N3CCN(c4cccc(C)c4)C(C)C3)cc21 (stereo unspecified) | x | n | n | u | x | u
CCOC(=O)C1(Cc2cccc(OC)c2)CCN(Cc2cccc(O)c2)CC1 | n | n | u | u | n | n
CCc1ccc(C2CC(=O)N3CN(c4ccccc4)CSC3=C2C#N)cc1 (stereo unspecified) | n | 35.5µM | x | n | n | x
CS(=O)(=O)c1ccc(S(=O)CC(=O)Oc2ccc(Cl)cc2)c([N+](=O)[O-])c1 (stereo unspecified) | n | 1.6µM | 11µM | 35µM | u | u
CC(=O)c1ccc(N2CCN(C(=O)C3CCN(S(=O)(=O)c4cn(C)cn4)CC3)CC2)cc1 | x | n | x | n | x | n
Cc1ccc(CNC(=O)c2cccc(Nc3nc4ccccc4n4nnnc34)c2)cc1 | x | n | n | n | x | u
Cc1cc(C)nc(N(C#N)CC(=O)c2ccccc2)n1 | n | n | u | n | 16µM | u
CC(C)(C)c1ccc(OCCCC(=O)Nc2nnc(C3CC3)s2)cc1 | n | x | x | u | x | x
CCCCCCCCO | n | n | x | n | n | x
O=C1/C(=C\c2ccc(-c3ccccc3Cl)o2)SC(=S)N1CC1CCCO1 (stereo unspecified) | n | n | n | n | n | n
O=C(OCC#CCNc1nnc(-c2cccc3ccccc23)o1)c1cccs1 | x | 18µM | x | x | x | x
CCS(=O)(=O)c1ncc(Cl)c(C(=O)N2CCN(c3cccc(Cl)c3)CC2)n1 | x | 7.1µM | 5.6µM | 14µM | x | u
CN(C)c1ccc(/C=C2\C(=O)Nc3ccccc32)cc1 | x | x | 2µM | n | x | u
CCCCCCOc1ccc(N2C(=O)CC(N3CCC(C(=O)OCC)CC3)C2=O)cc1 (stereo unspecified) | n | n | n | x | n | n
CC(C)[C@H](NC(=O)N1c2ccccc2NC(=O)[C@@H]1C(C)C)C(=O)N1CCC(C(=O)O)CC1 | n | n | x | n | 32µM | x
SMILES | RE007 growth inh | Sm TGR inh | Marburg entry inh | FMDV antiviral | HCV inh | Lassa entry inh
COc1ccc(-n2nc([N+](=O)[O-])c(=NCCc3ccc(C)cc3)n2O)cc1 | n | n | n | n | n | n
O=C(O)c1cc(O)c2c(c1)[C@H]([C@H]1c3cc(C(=O)O)cc(O)c3C(=O)c3c(O[C@@H]4O[C@H](CO)[C@@H](O)[C@H](O)[C@H]4O)cccc31)c1cccc(OC3O[C@H](CO)[C@@H](O)[C@H](O)[C@H]3O)c1C2=O (stereo partly specified) | n[18.4 µM] | u | x | u | 0.35µM! | x
Cc1ccc(S(=O)(=O)N2CCCCC2)cc1NC(=O)COc1ccccc1 | n | x | u | n | u | n
COc1ccc(OC)c(CN2CCCC(n3cc(C(=O)N4CCCCC4)nn3)C2)c1 (stereo unspecified) | x | x | x | n | x | x
COc1cc2c(cc1OC)C(C)=NCC2 | n | n | x | u | n | x
NC(=O)c1c(NC(=O)CSc2nc3c(c(C(F)(F)F)n2)CCc2ccccc2-3)sc2c1CCCC2 | n | n | n | n | u | n
O=C(CSc1n[nH]c(=O)n1C1CC1)Nc1cc(Cl)ccc1Oc1ccccc1 | n | n | 8.2µM | 14.1µM | u | u
CCOC(=O)/C=C/C(=O)OCC(=O)Nc1ccc([N+](=O)[O-])cc1 | n | 3.98µM | x | n | n | x
COc1ccc(-c2cc(=NCCCCCC(=O)O)c3cc(C)ccc3o2)cc1 | n | n | u | n | n | n
COc1ccc(N2CCN(C(=O)CC(C)S(=O)(=O)c3ccc4c(c3)NC(=O)CO4)CC2)cc1 (stereo unspecified) | n | n | u | u | u | u
Cc1cc(NCCCn2ccnc2)n2nc(C)c(-c3ccc(Cl)cc3)c2n1 | n | n | u | n | 10µM | n
